The source of these data is PubChem BioAssay (NCI).

What all share (test): NCI-60 one-dose screen, 48 h (100 = growth as untreated, 0 = no growth, -100 = all killed)
Holding throughout (conditions): 10 µM unless noted

Assay [1] concerns NCI-H23 lung.
Assay [2] concerns NCI-H226 lung.
The test system of assay [3] is NCI-H322M lung.
Assay [4] relates to HOP-62 NSCLC.
The subject of assay [5] is NCI-H460 lung.
The test system of assay [6] is HOP-92 NSCLC.
Assay [7] deals with NCI-H522 lung.
Assay [8] relates to A549/ATCC NSCLC.
The test system of assay [9] is 786-0 renal.
Assay [10] has as its system COLO 205 colon.
For assay [11], the system named is DU-145 prostate.
For assay [12], the system named is K-562 leukemia.
In assay [13] the test system is MALME-3M melanoma.
Assay [14] relates to MDA-MB-231 breast.
Assay [15] concerns RXF 393 renal.
In assay [16] the test system is SF-268 CNS.
The test system of assay [17] is SF-295 CNS.
In assay [18] the test system is SF-539 CNS.
Assay [19] deals with UACC-257 melanoma.
Assay [20] has as its system M14 melanoma.

Each structure is given as a SMILES string. Compounds without any hit were thinned out: in the full panel of roughly 83,000, 20% have a hit.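 Values shown are percent growth following 48 h exposure of cells in 96-well plates to a single concentration of compound; below 10 was considered active.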 Values without a mark were called inactive. Activity calls are given as the source filed them.

As for `COc1ccc(C/C(C)=C(/c2ccc(OCCN3CCCCCC3)cc2)c2ccc(OC(=O)NCc3ccccc3)cc2)cc1`, the growth in [1] was 86.4%; in [2] it was 101%; in [3], 93.2%; in assay [4] it was 91.1%; in [5], 70.7%; in assay [6], 56%. Moreover, the growth in assay [7] was 75.2%; in assay [8], 77%; in assay [9], 83.5%; in [10], 85.7%; in [11] it was 95.6%; in [12], 28%. For the same compound, the growth in [13] was 95.2%; in assay [14], 83.9%; in [15], 84%; in assay [16] it was 88.4%; in assay [17], 98.2%; in [18], 96.7%. For the same compound, the growth in [19] is 94.7%; in assay [20], 95.6%.
For the compound `O=C1c2cccnc2C(=O)c2c1c(C(=O)OCCCN1CCCCC1)c1ccccn21`, the growth in assay [1] was -48.5% (active); in [2], -18.4% (active); in [3] it was -18.1% (active); in assay [4], -31.9% (active); in assay [5], -63.3% (active); in [6] it was -8.21% (active). Further, the growth is -80% (active) in assay [7]; -63.8% (active) in assay [8]; -62.6% (active) in [9]; -79% (active) in [10]; -86.8% (active) in assay [11]; -28.5% (active) in assay [12]. Further, the growth in [13] is -78.2% (active); in [14], -8.94% (active); in [15], -64.2% (active); in assay [16], -15.3% (active); in assay [17] it was -13.9% (active); in assay [18], -9.46% (active). Also, the growth was -38.4% (active) in [19] and -83.5% (active) in [20].
For `CCCCCCCC/C=C\CCCCCCCCOc1ccccc1CC(=O)NCC[N+]1(C)CCCCC1`, the growth in assay [1] was 58.9%; in [2] it was 67.1%; in assay [3], 96.5%; in [4] it was 75.9%; in [5], 50.4%; in assay [6], 48.1%. The growth in assay [7] was 38%; in assay [8] it was 66.3%; in [9] it was 96.8%; in assay [10], 23%; in assay [11], 67.1%; in assay [12], 36.3%. The growth in [13] was 69.8%; in [14] it was 59.8%; in assay [15], 28.6%; in assay [16] it was 39.2%; in [17], 97.4%; in [18], 95.1%. In addition, the growth in assay [19] is 61.5%; in [20], 65.5%.
Regarding `Cc1nc2sc(C(=O)Nc3ccccc3)c(N)c2cc1C(=O)/C=C/c1ccccc1`, the growth in assay [1] is 10.9%; in assay [2], 5.17% (active); in [3], 10.7%; in [4] it was -26.2% (active); in assay [5], -71% (active); in assay [6] it was 6.29% (active). Moreover, the growth was -42.5% (active) in assay [7]; 13.2% in assay [8]; -57.2% (active) in assay [9]; 14.2% in assay [10]; 1.91% (active) in assay [11]; 12% in assay [12]. For the same compound, the growth is 50.1% in assay [13]; -9.1% (active) in [14]; -74.8% (active) in [15]; 0.182% (active) in assay [16]; 18.1% in assay [17]; -27% (active) in assay [18]. Also, the growth in [19] is 54.2%; in assay [20], 11.1%.
Take `N#Cc1c(NC(=O)c2cccs2)[n+]([O-])c2ccc(Cl)cc2[n+]1[O-]`: the growth in assay [1] was 103%; in [2], 92.1%; in [3] it was 108%; in assay [4], 95.7%; in assay [5] it was 113%; in assay [6], 94.8%. The growth in assay [7] was 93.7%; in assay [8], 122%; in assay [9], 107%; in [10] it was 113%; in [11], 121%; in assay [12], 106%. Further, the growth in assay [13] is 92%; in [14], 82.7%; in [15] it was 127%; in assay [16], 106%; in [17], 93.8%; in [18] it was 108%. Moreover, the growth in assay [19] is 120%; in [20] it was 80.2%.
As for `Cc1ccc(C)n1/C=C/n1c(C)ccc1C`, the growth is 94.7% in assay [1]; 99% in assay [2]; 103% in [3]; 114% in [4]; 110% in assay [5]; 75% in assay [6]. Further, the growth in assay [7] is 83.8%; in [8] it was 95.5%; in [9], 107%; in [10], 96.9%; in assay [11], 113%; in [12], 117%. The growth in assay [13] was 117%; in assay [14], 99.2%; in [15], 102%; in assay [16] it was 143%; in assay [17] it was 76.9%; in [18], 100%. Besides, the values for the growth in assay [19] and in [20] were 119% and 110%, respectively.
On to `C[Se]C(=O)CC1=C2C=C(F)C=CC2/C(=C\c2ccc(S(C)=O)cc2)C1C` (stereo not given), for which the growth in [1] was 13.5%; in assay [2], 1.21% (active); in assay [3], 14.1%; in assay [4] it was -24.3% (active); in assay [5], -1% (active); in assay [6] it was -41.4% (active). The growth in assay [7] is 12.9%; in assay [8], -60.1% (active); in [9], 3.8% (active); in assay [10], -17.4% (active); in assay [11], -50.5% (active); in [12], 28.6%. Besides, the growth in assay [13] was -68.7% (active); in assay [14], -46% (active); in assay [15], 6.68% (active); in assay [16] it was -28.2% (active); in assay [17], 11.3%; in assay [18], -30.3% (active). For the same compound, the growth was -21.5% (active) in assay [19] and 7.44% (active) in assay [20].
`C#CCn1cnc2c(Nc3cccc(NC(=O)CCl)c3)ncnc21`: the growth is 38.1% in [1]; 51.4% in assay [2]; 81.1% in assay [3]; 43.5% in [4]; 21.8% in assay [5]; 35.3% in [6]. The growth was -19.1% (active) in [7]; 44.8% in assay [8]; 49.2% in assay [9]; 18.6% in assay [10]; 43.6% in assay [11]; 13.2% in assay [12]. In addition, the growth is 34.4% in [13]; 18.4% in assay [14]; 54.6% in [15]; 35.3% in assay [16]; 59.7% in [17]; 45.4% in assay [18]. For the same compound, the values for the growth in assay [19] and in [20] were 28.4% and 24.4%, respectively.
